Molecules are shown by their SMILES. Active and inactive are the calls of the source.

The results in this text go back to PubChem BioAssay.

The nature of assay [1]: small molecules captured by biotinylated probe aFSTL3 – biochemical, small-molecule microarray, fluorescence 635/667, stem cell growth factor project, primary screen (AID 1064).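 Note: measures binding of the biotinylated anti-FSTL3 antibody to printed compounds.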 The following applies: higher = more signal.
Assay [2] is described as follows: binders from COS7 lysate, DM2A8 probe, primary screen, torsin A project, cell lysate, small-molecule microarray, fluorescence 635/667 (AID 1065). Conditions: higher = more signal, COS7 lysate expressing mutant human TOR1A.
Assay [3] can be described thus: small molecules captured by biotinylated probe aFGF2 – biochemical, small-molecule microarray, fluorescence 635/667, stem cell growth factor project, primary screen (AID 1067).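 Note: measures binding of biotinylated aFGF2 protein to printed compounds on slides; z-score merges feature fluorescence and signal-to-noise across triplicate slides.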 The following applies: higher = more signal.
A short description of assay [4]: small molecules captured by biotinylated probe aFGF10 – biochemical, small-molecule microarray, fluorescence 635/667, stem cell growth factor project, primary screen (AID 1071).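 Note: score merges 667 nm spot intensity and signal to noise from triplicate slides.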 The following applies: higher = more signal.
In assay [5] the target is Neurogenic locus notch homolog protein 2 (Homo sapiens) (UniProt Q04721). As to the kind of experiment: small molecules binding Notch2 protein – biochemical, small-molecule microarray, 635 nm fluorescence, stem cell growth factors, primary screen (AID 1073). Conditions: higher = more signal.
For assay [6], the target named is Pro-neuregulin-1, membrane-bound isoform (Homo sapiens) (UniProt Q02297). Description: small molecules binding neuregulin-1 protein – biochemical, small-molecule microarray, fluorescence 635/667, psychiatric disease protein project, primary screen (AID 1075).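 Note: score combines 667 nm spot fluorescence with signal to noise.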 The following applies: NRG1 binding, 635 nm fluorescence, higher = more signal.
Assay [7] relates to Neuregulin-1 EGF-like domain. As to the kind of experiment: small molecules binding NRG1 EGF domain – biochemical, small-molecule microarray, 635 nm fluorescence, primary screen (AID 1081).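 Note: binding of the protein to compounds printed on small-molecule microarray slides.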 Conditions: higher = more signal.
Assay [8] can be described thus: FRG1 expression reporter modulators in myotubes – cell-based, C2C12 myotubes, firefly/Renilla luciferase, luminescence, FRG1 inhibition for FSHD, primary screen (AID 1084). The following applies: FRG1 promoter luciferase, higher = more signal, called active from +8 up or from −8 down.
The nature of assay [9]: small molecules captured by biotinylated probe aFST – biochemical, small-molecule microarray, fluorescence 635/667, stem cell growth factor project, primary screen (AID 1086).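 Note: score merges 667 nm fluorescence with signal-to-noise of each printed compound spot.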 Conditions: higher = more signal.
A short description of assay [10]: binders of probe aHhip on microarray, primary screen, stem cell growth factor project, biochemical, small-molecule microarray, fluorescence 635/667 (AID 1087).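 Note: score merges spot fluorescence at 667nm with spot signal to noise ratio.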 Conditions: higher = more signal.
In assay [11] the test system is PRMT1 (protein arginine N-methyltransferase 1). As to the kind of experiment: small molecules binding arginine methyltransferase PRMT1 – biochemical, small-molecule microarray, 635 nm fluorescence, primary screen (AID 1088).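 Note: binding of Prmt1 protein to compounds spotted on small-molecule microarray slides.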 Conditions: higher = more signal.
The nature of assay [12]: growth effects on S. cerevisiae YJM789 – YJM789 clinical isolate, OD600, 24 h, basal, primary screen (AID 1089).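 Note: growth of clinical yeast isolate S. cerevisiae YJM 789 seeded 1000 cells per well; test concentration not given here.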 Conditions: higher = more signal, called active from +8 up or from −8 down.
A short description of assay [13]: S. pombe growth modifiers, basal conditions – strain 972, OD600, 24 h, no modulator, primary screen (AID 1090).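 Note: basal condition with compound alone and no growth modifier present; test concentration not given here.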 The following applies: S. pombe 972 growth, higher = more signal, called active from +8 up or from −8 down.
A short description of assay [14]: budding yeast growth modifiers under rapamycin – strain BY4716, OD600, 96 h, primary screen (AID 1091). Note: test concentration not given here. Conditions: S. cerevisiae BY4716 + rapamycin, higher = more signal, called active from +8 up or from −8 down.
Assay [15] addresses Torsin-1A-interacting protein 2 (Homo sapiens) (UniProt Q8NFQ8). Description: small molecules binding lysate-expressed LULL1 – cell lysate, human LULL1 lysate, 635/667 nm fluorescence, primary screen (AID 1092).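 Note: score merges per-feature 667 nm fluorescence with signal-to-noise.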 Conditions: small-molecule microarray, hLULL1 lysate binding, 635 nm fluorescence; higher = more signal.
The nature of assay [16]: optical density change of DRC41 E. coli – strain DRC41, OD650, 24 h, E. coli filamentation project, primary screen (AID 1093).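 Note: MC1000 strain lacking acrAB efflux and sulA so SOS filamentation is blocked; test concentration not given here.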 The following applies: E. coli DRC41 growth, higher = more signal, called active from +8 up or from −8 down.
Assay [17] in a line: probe aLefty2 binding to arrayed compounds – biochemical, biotinylated probe, 635/667 nm fluorescence, primary screen (AID 1094).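 Note: score merges spot fluorescence near 667 nm with spot signal-to-noise ratio.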 The following applies: small-molecule microarray, higher = more signal.
In assay [18] the test system is Noggin (protein binding on small-molecule microarray). Description: small molecules binding Noggin protein – biochemical, 635/667 nm fluorescence, primary screen (AID 1095).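 Note: score merges 667 nm feature fluorescence with signal to noise over triplicate slides.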 The following applies: 635 nm fluorescence, higher = more signal.
In assay [19] the target is Neurogenic locus notch homolog protein 3 (Homo sapiens) (UniProt Q9UM47). Description: small molecules binding NOTCH3 protein – biochemical, 635/667 nm fluorescence, primary screen (AID 1096). The following applies: small-molecule microarray, 635 nm fluorescence, higher = more signal.
The nature of assay [20]: probe aEGFR binding to arrayed compounds – biochemical, biotinylated probe, 635/667 nm fluorescence, primary screen (AID 1097).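 Note: probe is a biotinylated anti-EGFR antibody binding compounds printed on slides; score combines fluorescence near 667 nm and signal to noise of each spot.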 Conditions: small-molecule microarray, higher = more signal.

Chain of Neurogenic locus notch homolog protein 2 (Homo sapiens) (Q04721 whole entry, looked up, canonical isoform): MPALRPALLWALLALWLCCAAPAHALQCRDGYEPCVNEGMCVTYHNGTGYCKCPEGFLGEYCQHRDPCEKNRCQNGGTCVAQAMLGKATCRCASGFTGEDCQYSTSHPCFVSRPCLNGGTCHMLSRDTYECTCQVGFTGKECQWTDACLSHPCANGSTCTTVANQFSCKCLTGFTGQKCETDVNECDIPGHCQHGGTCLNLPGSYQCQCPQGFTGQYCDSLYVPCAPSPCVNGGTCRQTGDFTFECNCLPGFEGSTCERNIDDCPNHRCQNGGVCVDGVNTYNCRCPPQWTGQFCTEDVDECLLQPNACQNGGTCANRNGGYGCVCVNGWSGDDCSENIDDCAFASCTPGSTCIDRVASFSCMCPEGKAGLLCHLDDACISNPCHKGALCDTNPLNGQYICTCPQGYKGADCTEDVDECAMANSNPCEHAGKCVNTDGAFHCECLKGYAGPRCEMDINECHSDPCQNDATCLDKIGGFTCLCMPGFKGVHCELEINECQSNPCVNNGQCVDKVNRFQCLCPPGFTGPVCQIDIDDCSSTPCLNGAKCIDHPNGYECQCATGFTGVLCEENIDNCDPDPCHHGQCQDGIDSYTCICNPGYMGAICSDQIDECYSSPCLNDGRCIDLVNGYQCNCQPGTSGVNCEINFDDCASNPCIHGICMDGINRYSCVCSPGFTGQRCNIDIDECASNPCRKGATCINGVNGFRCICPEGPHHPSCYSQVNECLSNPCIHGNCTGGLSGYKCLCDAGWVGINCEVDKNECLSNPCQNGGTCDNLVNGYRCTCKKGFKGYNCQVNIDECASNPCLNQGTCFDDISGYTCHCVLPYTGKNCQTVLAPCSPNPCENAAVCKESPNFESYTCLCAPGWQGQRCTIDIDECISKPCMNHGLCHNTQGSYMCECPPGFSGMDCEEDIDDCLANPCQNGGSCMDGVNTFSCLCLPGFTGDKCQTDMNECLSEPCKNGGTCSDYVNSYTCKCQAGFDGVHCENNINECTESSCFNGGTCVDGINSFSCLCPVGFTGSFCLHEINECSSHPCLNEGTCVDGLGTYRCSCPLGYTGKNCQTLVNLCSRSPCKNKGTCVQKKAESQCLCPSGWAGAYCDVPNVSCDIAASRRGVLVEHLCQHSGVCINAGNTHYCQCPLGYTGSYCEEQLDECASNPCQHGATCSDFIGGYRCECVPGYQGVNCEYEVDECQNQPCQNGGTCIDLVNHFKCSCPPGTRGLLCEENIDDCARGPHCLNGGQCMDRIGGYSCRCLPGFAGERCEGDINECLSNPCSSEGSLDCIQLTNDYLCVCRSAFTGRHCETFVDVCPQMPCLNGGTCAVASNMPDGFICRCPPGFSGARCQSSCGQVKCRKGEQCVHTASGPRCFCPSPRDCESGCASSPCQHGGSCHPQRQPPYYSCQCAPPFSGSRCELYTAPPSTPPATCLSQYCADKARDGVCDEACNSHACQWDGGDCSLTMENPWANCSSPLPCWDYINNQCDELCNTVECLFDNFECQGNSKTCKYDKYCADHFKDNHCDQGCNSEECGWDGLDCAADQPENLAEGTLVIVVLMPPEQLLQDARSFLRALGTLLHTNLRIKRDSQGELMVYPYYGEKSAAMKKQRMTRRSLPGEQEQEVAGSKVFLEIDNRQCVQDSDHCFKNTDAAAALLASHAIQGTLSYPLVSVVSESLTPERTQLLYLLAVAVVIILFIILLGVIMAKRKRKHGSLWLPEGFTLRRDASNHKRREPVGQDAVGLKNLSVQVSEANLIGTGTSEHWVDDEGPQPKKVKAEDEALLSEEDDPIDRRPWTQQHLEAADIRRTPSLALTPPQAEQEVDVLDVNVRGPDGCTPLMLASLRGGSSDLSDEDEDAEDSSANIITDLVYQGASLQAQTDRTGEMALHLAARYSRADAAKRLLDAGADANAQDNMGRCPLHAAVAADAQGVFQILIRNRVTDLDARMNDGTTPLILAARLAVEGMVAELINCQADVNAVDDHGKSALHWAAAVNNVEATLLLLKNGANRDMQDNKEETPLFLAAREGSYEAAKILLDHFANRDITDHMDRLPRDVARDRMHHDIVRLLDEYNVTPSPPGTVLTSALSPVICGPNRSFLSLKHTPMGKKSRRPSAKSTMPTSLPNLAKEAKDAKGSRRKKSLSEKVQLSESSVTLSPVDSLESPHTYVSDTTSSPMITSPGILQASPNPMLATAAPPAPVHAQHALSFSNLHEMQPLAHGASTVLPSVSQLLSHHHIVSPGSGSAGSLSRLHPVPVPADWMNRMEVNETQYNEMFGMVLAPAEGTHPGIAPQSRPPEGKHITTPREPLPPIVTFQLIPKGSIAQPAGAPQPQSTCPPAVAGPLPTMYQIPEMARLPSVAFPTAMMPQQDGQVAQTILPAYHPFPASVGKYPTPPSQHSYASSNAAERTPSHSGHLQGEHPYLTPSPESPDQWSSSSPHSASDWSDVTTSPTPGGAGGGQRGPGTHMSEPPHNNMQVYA
Chain of Neurogenic locus notch homolog protein 3 (Homo sapiens) (Q9UM47 whole entry, looked up): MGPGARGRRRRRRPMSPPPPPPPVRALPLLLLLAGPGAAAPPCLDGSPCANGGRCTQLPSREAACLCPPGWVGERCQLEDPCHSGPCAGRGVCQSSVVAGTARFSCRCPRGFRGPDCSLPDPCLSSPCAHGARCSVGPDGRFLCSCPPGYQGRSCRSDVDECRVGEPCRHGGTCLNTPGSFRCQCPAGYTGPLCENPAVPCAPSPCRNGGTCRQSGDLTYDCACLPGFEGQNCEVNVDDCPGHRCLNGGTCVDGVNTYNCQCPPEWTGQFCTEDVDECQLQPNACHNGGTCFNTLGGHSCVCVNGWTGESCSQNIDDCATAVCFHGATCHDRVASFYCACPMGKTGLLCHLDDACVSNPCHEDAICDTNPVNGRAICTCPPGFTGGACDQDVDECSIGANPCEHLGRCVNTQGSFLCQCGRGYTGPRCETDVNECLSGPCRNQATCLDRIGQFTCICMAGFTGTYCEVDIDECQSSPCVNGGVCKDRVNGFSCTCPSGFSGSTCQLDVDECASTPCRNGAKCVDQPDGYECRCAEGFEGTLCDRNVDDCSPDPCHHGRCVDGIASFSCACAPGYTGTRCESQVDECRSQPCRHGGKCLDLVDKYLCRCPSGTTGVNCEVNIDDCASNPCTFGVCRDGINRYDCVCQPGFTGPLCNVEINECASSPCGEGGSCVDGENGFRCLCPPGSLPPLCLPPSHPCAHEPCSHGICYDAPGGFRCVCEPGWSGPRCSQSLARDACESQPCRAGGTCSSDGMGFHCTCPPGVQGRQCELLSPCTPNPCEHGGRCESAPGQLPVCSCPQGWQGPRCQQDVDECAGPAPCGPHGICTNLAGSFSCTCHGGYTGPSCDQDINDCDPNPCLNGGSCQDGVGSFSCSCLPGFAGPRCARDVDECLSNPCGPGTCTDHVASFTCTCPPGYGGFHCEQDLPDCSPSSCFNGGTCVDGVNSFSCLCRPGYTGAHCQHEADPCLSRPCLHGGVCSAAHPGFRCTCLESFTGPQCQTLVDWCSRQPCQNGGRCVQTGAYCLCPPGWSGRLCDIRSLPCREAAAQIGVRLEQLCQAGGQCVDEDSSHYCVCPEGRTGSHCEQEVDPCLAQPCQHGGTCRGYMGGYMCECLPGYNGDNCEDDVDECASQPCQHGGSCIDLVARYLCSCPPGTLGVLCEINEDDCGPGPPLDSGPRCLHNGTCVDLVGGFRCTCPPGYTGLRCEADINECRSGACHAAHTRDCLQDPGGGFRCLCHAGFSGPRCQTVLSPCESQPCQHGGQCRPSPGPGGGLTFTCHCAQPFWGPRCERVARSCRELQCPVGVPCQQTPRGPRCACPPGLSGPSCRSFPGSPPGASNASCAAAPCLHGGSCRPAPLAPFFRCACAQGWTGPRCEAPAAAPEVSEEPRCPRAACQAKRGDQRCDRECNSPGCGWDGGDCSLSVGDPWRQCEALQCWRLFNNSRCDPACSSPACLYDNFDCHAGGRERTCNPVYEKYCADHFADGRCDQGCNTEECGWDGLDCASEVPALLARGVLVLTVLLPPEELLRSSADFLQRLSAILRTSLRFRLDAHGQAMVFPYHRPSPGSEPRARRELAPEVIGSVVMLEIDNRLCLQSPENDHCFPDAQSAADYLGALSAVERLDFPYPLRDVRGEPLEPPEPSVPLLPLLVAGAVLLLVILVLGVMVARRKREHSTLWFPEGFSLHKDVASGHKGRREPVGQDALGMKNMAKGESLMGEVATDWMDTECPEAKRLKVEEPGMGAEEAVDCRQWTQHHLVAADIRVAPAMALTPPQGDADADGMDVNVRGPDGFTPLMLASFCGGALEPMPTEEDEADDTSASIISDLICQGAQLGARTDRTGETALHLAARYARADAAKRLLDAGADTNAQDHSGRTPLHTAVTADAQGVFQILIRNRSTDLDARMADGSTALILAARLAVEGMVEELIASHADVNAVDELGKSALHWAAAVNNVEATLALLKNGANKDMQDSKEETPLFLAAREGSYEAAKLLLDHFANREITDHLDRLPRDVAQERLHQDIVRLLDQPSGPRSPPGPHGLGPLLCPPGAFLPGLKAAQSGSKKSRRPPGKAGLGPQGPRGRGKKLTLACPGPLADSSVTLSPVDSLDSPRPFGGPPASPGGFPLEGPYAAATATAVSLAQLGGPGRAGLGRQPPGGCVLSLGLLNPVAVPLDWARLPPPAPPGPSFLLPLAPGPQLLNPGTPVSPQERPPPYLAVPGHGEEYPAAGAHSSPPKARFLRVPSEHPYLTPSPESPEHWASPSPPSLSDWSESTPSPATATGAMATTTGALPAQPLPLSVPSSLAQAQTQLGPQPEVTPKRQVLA

In the case of `CCOC(=O)C[C@H]1[C@H](OC(=O)c2ccc(-c3ccccc3)cc2)[C@@H](NC(=O)Cc2ccc(OC)cc2)c2cc(OCCCO)ccc2N1C(=O)Cc1ccc(OC)cc1`, the composite z-score was -0.278 in [1]; -0.236 in [2]; -0.101 in assay [3]; 0.102 in assay [4]; 0.216 in assay [5]; 0.243 in assay [6]. The composite z-score in assay [7] is -0.29; in assay [9], 0.3; in [10], -0.154; in assay [11], 0.287; in [15], 1.55; in assay [17] it was -0.0769. Also, the composite z-score is -0.542 in assay [18], -0.0636 in [19] and -0.094 in assay [20]. Besides, the z-score in assay [8] is -0.362 (inactive); in [12] it was 1.09 (inactive); in [13], -0.231 (inactive); in assay [14], 1.63 (inactive); in assay [16], 1.3 (inactive).

With `Cc1ccc(S[C@]2(C(=O)NC(C)C)CC(=O)N(C(C)C)[C@@H]2c2ccc(CO)cc2I)cc1`, the composite z-score in assay [1] is -0.244; in [2], -0.242; in assay [3], -0.0272; in [4], 0.145; in assay [5], 0.0213; in assay [6], 0.637. Moreover, the composite z-score in assay [7] is 1.05; in assay [9] it was -0.198; in [10], 0.0749; in assay [11] it was 0.841; in assay [15] it was 1.53; in assay [17] it was -0.0654. Also, the values for the composite z-score in assay [18], in assay [19] and in assay [20] were -0.337, -0.196 and -0.144, respectively. Also, the z-score in assay [8] is -0.13 (inactive); in assay [12], -0.466 (inactive); in assay [13], -0.222 (inactive); in assay [14] it was -0.294 (inactive); in [16], 0.529 (inactive).

`C=CCC(OC(C)=O)[C@@H]1[C@@H](N(Cc2cccc3ccccc23)C(=O)Cc2ccc(F)cc2)c2cc(OCCCO)ccc2N1C(=O)c1ccc(-c2ccccc2)cc1` (stereo not given in full): the composite z-score was 0.873 in assay [1]; -0.302 in assay [2]; -0.0427 in assay [3]; -0.387 in assay [4]; -0.648 in [5]; -0.61 in [6]. Moreover, the composite z-score was -0.802 in [7]; 0.392 in assay [9]; -0.14 in assay [10]; -0.325 in [11]; 0.451 in assay [15]; 0.125 in assay [17]. In addition, the composite z-score was -0.556 in assay [18], -1.37 in [19] and 0.0457 in assay [20]. For the same molecule, the z-score was -1.83 (inactive) in [8]; -0.256 (inactive) in assay [12]; -0.277 (inactive) in assay [13]; 0.18 (inactive) in assay [14]; 0.125 (inactive) in [16].

Take `COC(=O)C1N=C(c2ccc(OCCCO)cc2)N(c2ccccc2)O1` (stereo not given): the composite z-score in assay [1] was 0.397; in assay [2], 0.148; in [3] it was -0.0189; in assay [4], 1.17; in assay [5], 1.54; in assay [6], 1.1. Also, the composite z-score in assay [7] was 0.913; in assay [9], 0.897; in assay [10] it was -0.317; in [11] it was 0.433; in [15] it was 2.07; in assay [17], 0.156. The results for the composite z-score in assay [18], in assay [19] and in [20] were 0.981, 0.698 and 0.271, respectively. The z-score in [8] was 2.35 (inactive); in assay [12] it was -0.686 (inactive); in assay [13] it was -1.16 (inactive); in assay [14], -0.417 (inactive); in assay [16], 0.267 (inactive).

`COC(=O)[C@@]1(Cc2ccccc2)[C@H]2c3cc(C(=O)N(C)C)n(CCn4cc([N+](=O)[O-])nc4C)c3C[C@H]2CN1C(=O)c1ccccc1`: the composite z-score in assay [1] was 0.0989; in assay [2] it was 0.227; in [3] it was -0.045; in [4], 0.861; in [5] it was 1.23; in assay [6] it was 0.204. The composite z-score is 1.2 in [7]; 0.928 in assay [9]; -0.281 in assay [10]; 1.13 in assay [11]; 3.63 in assay [15]; 0.16 in assay [17]. The composite z-score in assay [18] was 0.0356; in assay [19] it was 1.03; in assay [20], -0.0088. Further, the z-score was -0.0393 (inactive) in [8]; -1.54 (inactive) in assay [12]; 0.69 (inactive) in assay [13]; 0.253 (inactive) in assay [14]; -0.592 (inactive) in assay [16].
